# Assay outcomes deposited in PubChem BioAssay by National Center for Advancing Translational Sciences (NCATS).
# In the library only some 1.6% were active in any assay of this set; here they are far more common.
# HTT aggregate = mutant huntingtin aggregation inhibition; PC12 HttQ103-GFP aggregates, Acumen cytometry, 40 h; Potency, µM (doses to about 46.1 µM), for inactives: top-dose activity change, negative = inhibition, hits mostly inhibitors; hit rate 1.1% among 220,000; further: potency means the concentration at half of the fitted maximal effect; on the % scale 0 is the no-effect control and ±100 the full control effect; nearly all actives have a fitted effect of over 60% in size
#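 PC12/HTTQ103-GFP, ecdysone-inducible; teb 100 nM; cpd qHTS titration; GFP aggregates read on laser cytometer, Ex 488/Em 500-530 nm.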
# IMPase Li inh = IMPase inhibition in cells with lithium potentiation | Potency, µM (series often up to 59.4 µM), inactives show top-dose activity, negative = IMPase inhibition, usual class: inhibitors | CHO-M1 cells, IP1 TR-FRET (IP-One), carbachol + lithium | hit rate 0.35% among 210,000;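 further: IP1 builds up when IMPase is blocked and the TR-FRET signal falls; potency means the concentration at half of the fitted maximal effect; plate controls were basal vehicle for no effect and high inhibitor control for full effect; nearly all actives have a fitted effect of over 50% in size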
#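 Test compounds were applied to CHO-M1 cells previously cultured for 16–30 h at 2000 per well. A small lithium amount accompanied them; after 30 min at 37C, IP1 was quantified by TR-FRET.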
# IMPase inh = IMPase inhibition in cells. CHO-M1 cells, IP1 accumulation, HTRF TR-FRET ratio. AID 901. 120,000 tested, under 10 active. inhibition (IP1 accumulation), % at 46.1 µM; active means well fitted curve in the direction sought with a large enough effect in the signal ratio, not every such curve was filed as active; inconclusive means small, poorly fitted or top-dose-only effect, or a change in a side signal; inactive means no such curve, though single readings can be large or run the other way; the % refers to the signal ratio;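 further: cells stimulated with carbachol in lithium chloride buffer; plate controls were DMSO basal wells for no effect and reference inhibitor wells for full effect; higher means more IMPase inhibition seen as more IP1 and lower FRET ratio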
# Target sequence (P97697 whole entry, looked up): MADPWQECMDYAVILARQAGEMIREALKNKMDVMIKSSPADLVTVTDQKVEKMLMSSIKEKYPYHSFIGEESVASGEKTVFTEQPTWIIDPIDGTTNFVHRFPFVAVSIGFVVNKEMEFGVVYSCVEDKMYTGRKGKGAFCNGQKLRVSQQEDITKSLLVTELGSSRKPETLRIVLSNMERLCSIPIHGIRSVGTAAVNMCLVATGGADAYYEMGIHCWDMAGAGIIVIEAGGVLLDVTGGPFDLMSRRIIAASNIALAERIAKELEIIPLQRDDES
#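 In this qHTS, compounds (final up to 46 uM) act on CHO-M1 cells that are then activated through the M1 receptor with carbachol, in pH 7.4 buffer containing 50 mM LiCl, for 30 min. IP1 accumulation is quantified by the IP-One immunoassay.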
# LMNA splice mod = changes lamin A minigene splicing in HeLa cells; HeLa LMNA splicing GFP/RFP minigene ratio, 48 h; Potency, µM (series often up to 46.1 µM), without a hit: at the top dose ratio change, negative = inhibition, hits mostly inhibitors; hit rate 0.01% among 200,000; active means well fitted inhibition curve with a large enough effect in the signal ratio, with a control signal flat, not every such curve was filed as active; inconclusive means small, poorly fitted or top-dose-only effect, or effect the other way, or a change in a side signal; the % refers to the signal ratio; further: potency means the concentration at half of the fitted maximal effect; on the % scale 0 is the no-effect control and ±100 the full control effect
#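 Read-out is the ratio of GFP to DsRed2 object intensity, acquired by 488 nm laser-scanning cytometry on HeLa lamin A-EGFP minigene reporter cells. Compound incubation 48 hrs at 37 °C in Opti-MEM with 2% FBS; DMSO 0.5% final.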
# HTT cytoprotect = protects HTT-Q103 PC12 cells, measured by ATP; PC12 HTT-Q103 induced, cytoprotection, ATP luminescence, 40 h; Potency, µM (highest dose often 56.4 µM), inactives show cytoprotection (ATP increase), hits mostly activators; hit rate 0.14% among 230,000; further: potency means the concentration at half of the fitted maximal effect; % of control where 0% means no effect; nearly all actives have a fitted effect of over 45% in size
#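 Cells were plated at 1500 per well in phenol red-free DMEM with 5% equine and 5% calf serum. Tebufenozide (100 nM final) and compounds were added, then ATPlite reagent, and luminescence was read.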
# NPSR antagonist = blocks cAMP signaling of the human neuropeptide S receptor; Potency, µM (highest dose often 38.3 µM), without a hit: at the highest dose activity change, negative = inhibition, hits mostly inhibitors; CHO-NPSR cells, cAMP TR-FRET, antagonist mode; AID 1461; hit rate 1% among 220,000; Q6W5P4; further: potency means the concentration at half of the fitted maximal effect; on the % scale 0 is the no-effect control and ±100 the full control effect; nearly all actives have a fitted effect of over 50% in size
# Target sequence (Q6W5P4 whole entry, looked up): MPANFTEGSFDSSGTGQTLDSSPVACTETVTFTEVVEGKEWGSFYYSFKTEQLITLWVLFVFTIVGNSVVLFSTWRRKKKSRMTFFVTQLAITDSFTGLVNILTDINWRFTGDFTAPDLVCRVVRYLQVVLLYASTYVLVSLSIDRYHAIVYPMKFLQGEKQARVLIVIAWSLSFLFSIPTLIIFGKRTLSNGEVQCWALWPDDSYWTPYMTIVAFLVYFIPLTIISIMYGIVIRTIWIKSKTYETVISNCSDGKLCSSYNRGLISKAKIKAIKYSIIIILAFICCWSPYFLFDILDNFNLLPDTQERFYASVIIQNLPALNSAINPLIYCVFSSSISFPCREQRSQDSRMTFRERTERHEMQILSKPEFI
# * hit, by the source's call; u = inconclusive; x = no result shown; ! = repeats disagree; [ ] = dose if it differs, or a comment. Unless noted, the call rests on the fitted dose curve; in most records, active means well fitted curve in the direction sought with a large enough effect; inconclusive means small, poorly fitted or top-dose-only effect, or another doubt; inactive means no such curve, though single readings can be large; an effect the other way counts as inactive or inconclusive.
SMILES,HTT aggregate,IMPase Li inh,IMPase inh,LMNA splice mod,HTT cytoprotect,NPSR antagonist
O=C(CSC1=NCCN1)c1ccccc1,x,2.7%,x,x,-2.0%[10 µM],x
CCC(=O)Nc1cc2nn(-c3ccc(OC)cc3)nc2cc1C,-4.0%,11.2µM*,1.9,10.7%,-110.0%[10 µM],-17.0%[46.1 µM]
Oc1[nH]c2ccccc2c1N=NC(=S)NCC1CCCO1 (stereo not given),-4.0%,-3.3%,4.0,u,-7.4%[10 µM],-25.9%
CCOC(=O)c1c(C)oc2ccc(OC(=O)COc3c(F)c(F)c(F)c(F)c3F)cc12,12.6µM*,1.4%,x,u,x,3.7%
CCC(=O)N1CCN(c2cc3c(cc2F)c(=O)c(C(=O)O)cn3CC)CC1,x,x,x,x,3.5%[10 µM],x
CS(=O)(=O)c1ncc(Cl)c(C(=O)Nc2ccc(N3CCOCC3)cc2)n1,11.2µM*,41.6%[38.3 µM],7.5,u,-22.4%[10 µM],u
C=C1CC[C@@H]2[C@](C)(CC[C@@H](O)[C@]2(C)CO)[C@@H]1C/C=C1/C(=O)OC[C@H]1O,x,x,x,x,39.8µM*,x
Cc1ccc(N=Cc2cc3c(cc2O)OC(N)=C(C#N)C3c2ccccc2)cc1 (stereo not given),10µM*,1.4%,8.0,u,-16.1%[1.9 µM],u
COc1cc(N=C(N)N=C(N)N)c2ncccc2c1,x,-4.1%,x,x,2.7%[10 µM],x
O=[N+]([O-])c1ccc2c(c1)ncn2-c1ccccc1,26.8%,-0.4%,x,5.3%,x,-4.9%
O=C(Nc1ccc(Cl)cc1)c1cc(S(=O)(=O)N2CCOCC2)cs1,10µM*,1.4%[38.3 µM],7.7,u,-47.7%,1.3%[46.1 µM]
COc1ccccc1[C@H]1C(c2ccccc2)=NN(c2ccccc2)[C@@H]1CO,x,25.1µM*,x,x,-167.7%,x
O=S(=O)(NC1=NCCCCC1)c1ccc2sc(NS(=O)(=O)c3ccc4ccccc4c3)nc2c1,11.1%[9.22 µM],x,x,x,29.6%[10 µM],2.9%
CC(C)CNC(=O)c1cc(-c2ccco2)on1,u,-2.5%[38.3 µM],-3.3,-17.6%,6.8%,-15.6%[46.1 µM]
Cn1c(NCCO)nc2c1c(=O)n(Cc1cccc(F)c1)c(=O)n2C,x,x,-2.4,x,x,x
CC(=O)[C@]1(O)Cc2c(O)c3c(c(O)c2[C@@H](O[C@H]2C[C@H](N)[C@H](O)[C@H](C)O2)C1)C(=O)c1c(O)cccc1C3=O,0.631µM*,31.1%,x,x,-34.9%,x
Cc1cc(C(=O)CC#N)c(C)n1-c1ccc(OC(F)F)cc1,8.91µM*,3.7%[38.3 µM],-1.6,u,1.7%[10 µM],-6.3%[46.1 µM]
COc1cccc2c1C(=O)c1c(O)c3c(c(O)c1C2=O)C[C@](O)(C(=O)CO)C[C@@H]3O[C@H]1C[C@H](N)[C@@H](O)[C@H](C)O1,-2.9%,x,x,-11.0%,-26.1%,x
CCn1cc(C(=O)NCc2cccnc2)c(=O)c2cc(F)c(N3CCN(C(=O)c4ccco4)CC3)cc21,-16.2%,18.8%[38.3 µM],7.0,u,-9.3%,-15.0%[46.1 µM]
COC(=O)c1oc2ccc(OC)cc2c1N,2.82µM*,-6.0%,-9.2,1.6%,-94.3%[10 µM],13.2%
Cc1ccc(C2=CC(c3ccc(N(C)C)cc3)n3nnnc3N2)cc1 (stereo not given),10µM*,4.2%[38.3 µM],-0.6,3.9%,-21.8%,-11.4%[46.1 µM]
COc1ccc(NC(=O)c2ccc(-c3ccc(-c4noc(C)n4)cc3C)cc2)cc1OCCN(C)C,x,12.3%,11.4,x,-140.2%,x
Cc1ccc(S(=O)(=O)/C=C\C#N)cc1,x,36.9%,12.5,x,-77.0%,x
Cc1ccc(C(=O)N/C(=C\c2ccc(-c3ccc(Br)cc3)o2)C(=O)NCCCN(C)C)cc1,u,34.3%,x,x,8.1%[10 µM],-41.9%
COc1ccc2c(c1)[n+]([O-])c(/C(C)=N/NC(N)=S)c(C)[n+]2[O-],x,x,x,x,0.4%[10 µM],x
SMILES,HTT aggregate,IMPase Li inh,IMPase inh,LMNA splice mod,HTT cytoprotect,NPSR antagonist
CC(=O)c1cccc(NC(=O)NNC(=O)c2ccc(Cl)cc2Cl)c1,11.2µM*,3.3%,x,x,-23.0%,15.9%
O=C(COc1ccc(/C=N/NC(=O)c2cc3ccccc3o2)cc1Cl)Nc1ccccc1,-8.9%,2.4%,-4.4,-1.6%,-11.0%[10 µM],3.98µM*
NC(C(=O)O)c1cc(O)c(Cl)c(O)c1 (stereo not given),x,-0.3%,x,x,-17.0%,x
Cc1ccc(NC(=O)C2=C(c3ccccc3)S(=O)(=O)CCS2(=O)=O)cc1,5.01µM*,18.6%,x,u,-133.1%,10µM*
Cn1nnnc1SCCCNCc1cc(Cl)ccc1OCc1ccccc1F,x,x,x,-10.0%[46 µM],x,x
CCOc1ccc(Br)cc1/C(C)=N\NC1=NCCN1,12.6µM*,53.0%[38.3 µM],5.5,u,-7.9%,19.1%[46.1 µM]
CC1(C)CC(N2CCCC2)=CC(=[N+]2CCCCC2)C1,8.91µM*,11.4%,x,x,x,16.7%
Cc1ccc(NC(=S)N(C)Cc2cn(C)c3ccccc23)cc1,35.5µM*,6.6%,x,u,8.5%[10 µM],-21.4%
NC(N)=NS(=O)(=O)c1ccc(NC(=S)NC(=O)c2ccccc2)cc1,0.5%[9.22 µM],x,x,x,11.0%[10 µM],6.0%
COc1cccc2c1C(=O)c1c(O)c3c(c(O)c1C2=O)C[C@@](O)(C(C)=O)C[C@@H]3O[C@H]1C[C@H](N)[C@H](O)[C@H](C)O1,2.24µM*!,33.1%,16.3,u,-141.5%,u
CCN1/C(=C/C(=O)c2ccco2)Sc2ccccc21,u,-9.5%[38.3 µM],-1.0,8.8%,-24.0%,-18.7%[46.1 µM]
CCOC(=O)c1sc(-c2ccc(OC)cc2)cc1NC(C)=O,15.8%,11.2µM*,x,u,x,-47.1%
Cc1nn(-c2ccccc2)c(N)c1Sc1ccccc1[N+](=O)[O-],3.55µM*,2.3%,-3.2,-14.1%,2.4%[10 µM],-11.4%
Cc1ccc(C)c(S(=O)(=O)NCc2cccnc2)c1,-3.4%,4.7%,-4.6,-5.7%,13.1%[10 µM],4.7%[46.1 µM]
COc1ccc(/C=C2\SC(=S)N(CC(=O)N3CCN(C)CC3)C2=O)cc1,-17.3%[9.22 µM],x,x,x,15.6%[10 µM],-0.7%
CC(=O)O[C@@H]1CC[C@]2(C)[C@H]3CC[C@]4(C)[C@H](C[C@H]5CCCC[C@@]54C(C)=O)[C@@H]3CC(=O)[C@@]2(O)C1,x,x,x,x,6.7%,x
CC(C)(C)N1C(=O)[C@@H]2[C@H]3C(=CC[C@H]2C1=O)C(=O)[C@H]1O[C@H]1[C@H]3O,x,x,x,x,5.62µM*,x
CC(=O)Nc1cccc(/C(C)=N/NC(=O)c2ccc(Cl)cc2Cl)c1,x,10.5%,x,x,x,3.9%
Cc1nn(C(C)(C)C)c(OC(=O)c2cccs2)c1S(=O)(=O)c1ccccc1,12.6µM*,20.7%[38.3 µM],5.1,-20.8%,-16.5%[0.074 µM],-22.9%[46.1 µM]
CC1(C)CC1C(=O)Nc1ccc([N+](=O)[O-])cc1Br (stereo not given),4.7%,x,-2.1,-4.3%,11.5%[10 µM],-10.4%[46.1 µM]
N#C/C(=C\c1ccccc1)C(=O)Nc1cc(S(=O)(=O)N2CCOCC2)ccc1N1CCCC1,u,x,-3.2,u,0.708µM*,-14.5%[46.1 µM]
FC(F)(F)c1nnc2c(Sc3ccc(Cl)cc3)nc3ccccc3n12,25.7%,17.8µM*,7.0,u,14.2%,u
O=C1C=C(c2ccccc2)C(=O)N1Nc1ccccc1,-93.2%,50.0%[38.3 µM],22.9,-10.5%,-90.5%,12.6µM*
